Assay outcomes from PubChem.
This is a sample that favours compounds with a hit; in the whole collection about 2.9% have one here.
CRFBP-R2 agonist – CRF-BP/CRF-R2 complex agonism; HEK293 CRF-R2/CRF-BP, calcium dye fluorescence (FLIPR); percent of saturating CRF peptide response; activation, % at 13.2 µM; 350,000 tested, 0.46% active;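 active means activation of at least 50%, plus an integration ratio under a set limit after plate pattern correction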;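 further: plate controls were neutral control wells without compound for no effect and CRF at EC100 for full effect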
MEKK2 mut-MEK5 – signal of MEK5 binding to mutant human MEKK2 PB1 domain | bead flow cytometry, Alexa488-MEK5 binding to MEKK2 mutant | percent response, % at 10 µM | 290,000 tested, 0.35% active; in the data active means percent response above about 24%, passing the limit was not always enough
CRFR2-BP antag – antagonists of CRF-binding protein/CRF-R2 receptor complex | 350,000 tested, 0.59% active | AID 588475 | inhibition, % at 11.8 µM | HEK293 CRF-R2/CRF-BP, CRF-induced calcium fluorescence;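 active means inhibition of the ligand-induced calcium signal above about 50% at the single tested concentration, limit read from the data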
ABCB6 inh MLPCN – blocks the human ABCB6 transporter. fluorescence ratio to DMSO, % at 10 µM. 360,000 tested, 0.19% active. K562-ABCB6 porphyrin accumulation, flow cytometry, 1 h; hits give low values. AID 602162. Q9NP58;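 active means fluorescence ratio to DMSO below 75%, the collection mean minus 3 SD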;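 further: signal is porphyrin accumulated inside mitochondria; 100% equals median channel fluorescence of DMSO control wells; lower ratio means ABCB6 inhibition with less porphyrin fluorescence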
MEKK2 WT-MEK5 – raises or lowers MEK5 binding to wildtype human MEKK2 PB1 domain | Q9Y2U5 | bead flow cytometry, Alexa488-MEK5 binding to MEKK2 WT; actives lie on both sides | binding response (% of control), % at 10 µM | 290,000 tested, 1.1% active | AID 1531; in the data active means binding response below about 67% or above about 130%
MEKK3 PB1 HTS – raises or lowers MEK5 binding to the human MEKK3 PB1 domain. Q99759. bead-based flow cytometry, Alexa488-MEK5 binding to MEKK3; actives lie on both sides; 0 = blocked by unlabeled MEK5, 100 = vehicle. binding response (% of control), % at 10 µM. 290,000 tested, 1.4% active. AID 1529;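 active means binding response more than 3 SD above or below the average of its plate-row segment, actives on both sides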;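 further: Alexa488 bead fluorescence after subtracting the streptavidin-only scavenger bead signal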
Target sequence (Q99759 whole entry, looked up, the tested form may be a part): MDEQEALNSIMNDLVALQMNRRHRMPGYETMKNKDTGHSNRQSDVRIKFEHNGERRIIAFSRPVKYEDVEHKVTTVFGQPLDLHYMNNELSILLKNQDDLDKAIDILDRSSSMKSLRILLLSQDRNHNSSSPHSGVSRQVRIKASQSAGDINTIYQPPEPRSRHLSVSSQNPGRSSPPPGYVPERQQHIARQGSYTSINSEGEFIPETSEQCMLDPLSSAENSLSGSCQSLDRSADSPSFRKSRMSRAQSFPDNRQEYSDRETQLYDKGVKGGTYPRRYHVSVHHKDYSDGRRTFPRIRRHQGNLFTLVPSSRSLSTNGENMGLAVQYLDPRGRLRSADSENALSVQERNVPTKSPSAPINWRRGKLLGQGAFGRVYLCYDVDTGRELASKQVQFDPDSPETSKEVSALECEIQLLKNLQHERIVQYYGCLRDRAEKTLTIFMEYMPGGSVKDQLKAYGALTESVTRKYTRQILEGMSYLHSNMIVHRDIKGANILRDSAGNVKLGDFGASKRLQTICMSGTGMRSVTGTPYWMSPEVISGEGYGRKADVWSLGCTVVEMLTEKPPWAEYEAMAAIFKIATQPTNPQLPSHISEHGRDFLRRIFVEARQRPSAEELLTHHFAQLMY
MEKK2wt confirm – raises or lowers MEK5 binding to wildtype human MEKK2, retest | shares compounds with MEKK3 PB1 HTS | bead flow cytometry, Alexa488-MEK5 binding to MEKK2 WT; actives lie on both sides | binding response (% of control), % at 10 µM | 5,900 tested, 2.4% active; in the data active means binding response below about 16% or above about 210%; inactive means in between
MEKK2mut-MEK5 – signal of MEK5 binding to mutant human MEKK2, retest. shares compounds with MEKK3 PB1 HTS. percent response, % at 10 µM. bead flow cytometry, Alexa488-MEK5 binding to MEKK2 mutant. 5,900 tested, 2% active; in the data active means percent response mostly above about 71%, no sharp cut-off; inactive means mostly below about 38%;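 further: higher means compound restores mutant binding toward wildtype level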
MEKK3 confirm – confirmation of inhibitors of MEK5 binding to human MEKK3; shares compounds with MEKK3 PB1 HTS; bead flow cytometry, Alexa488-MEK5 binding to MEKK3; hits give low values; binding response (% of control), % at 10 µM; 5,900 tested, 1.8% active; AID 1894;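 active means binding response below 72% of control, or above a set upper limit, though filed actives all read lower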;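 further: 100% = DMSO only wells and 0% = binding blocked by excess unlabeled MEK5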
The depositor's hits bear a star; i = inactive; / = not tested or not shown; [ ] = remark or other dose.

SMILES | CRFBP-R2 agonist | MEKK2 mut-MEK5 | CRFR2-BP antag | ABCB6 inh MLPCN | MEKK2 WT-MEK5 | MEKK3 PB1 HTS | MEKK2wt confirm | MEKK2mut-MEK5 | MEKK3 confirm
CN(CC(=O)NCc1cccs1)S(=O)(=O)c1cccc2nsnc12 | 1.1 | -21.0 | 5.6 | 95.0 | 3.0*[inhibitor] | 2.0*[inhibitor] | 107.0 | 7.0 | 103.0
CCOc1ccc(OCC)c(S(=O)(=O)n2ccnc2C)c1 | -3.6 | 25.0* | -0.6 | 94.0 | 121.0 | 115.0 | 92.0 | -6.0 | 97.0
C[C@@H]1C[C@H]2[C@@H]3CCC4=CC(=O)C=C[C@]4(C)[C@@]3(F)[C@@H](O)C[C@]2(C)[C@@]1(O)C(=O)CO | 0.5 | / | -13.9 | 98.0 | / | / | / | / | /
OCc1nnc2c3ccccc3c(-c3ccccc3)nn12 | -1.9 | 10.0 | -11.7 | 99.0 | 118.0 | 122.0* | 106.0 | 8.0 | 103.0
CC(C)(C)NC(=O)NC(=O)COC(=O)COc1ccc(Cl)cc1Cl | 0.9 | -3.0 | -35.1 | 98.0 | 93.0 | 75.0*[inhibitor] | 103.0 | 5.0 | 107.0
Cc1cccc(C)c1OCC(=O)OCC(=O)Nc1ccc(Cl)cn1 | 0.8 | / | 9.1 | 89.0 | / | / | / | / | /
Cc1[nH]c2ccccc2c1C(=O)COc1ccccc1 | 0.9 | 1.0 | 2.4 | 97.0 | 118.0 | 142.0* | 102.0 | 3.0 | 101.0
COc1ccc(-c2nn(-c3ccccc3)cc2/C=N/N=C(N)N)cc1OC | -1.0 | 3.0 | -45.4 | 99.0 | 148.0* | 110.0 | 176.0 | 35.0 | 111.0
CC(=O)c1c(N2CCN(c3ccccc3)CC2)nc(=S)n(-c2ccccc2)c1C | 25.6 | 11.0 | 16.1 | 145.0 | 23.0*[inhibitor] | 82.0 | 93.0 | -7.0 | 94.0
COc1ccc(NC(=O)C(NC(=O)CC2NC(=O)NC2=O)c2ccccc2)cc1 (stereo not given) | 19.8 | 0.0 | -40.6 | 99.0 | 106.0 | 155.0* | 103.0 | 1.0 | 100.0
NCCCC[C@@H]1NC(=O)c2cc([N+](=O)[O-])cc(F)c2NCCCC[C@@H](C(N)=O)NC(=O)CNC1=O | -0.3 | 12.0 | 2.1 | 97.0 | 135.0* | 113.0 | 104.0 | 2.0 | 103.0
Cc1ccc(S(=O)(=O)NC2=NCN(Cc3ccccc3)CN2)cc1 | -3.0 | -4.0 | 6.1 | 94.0 | 94.0 | 92.0 | / | / | /
CC(C)C(C(=O)NC1CCCC1)N(CC1CCCO1)C(=O)CNS(=O)(=O)c1ccc(F)cc1 (stereo not given) | -0.4 | 1.0 | 19.9 | 96.0 | 100.0 | 105.0 | / | / | /
O=C(C[C@@H]1C/C=C/CC[C@H](Cc2ccc(F)cc2)C(=O)OCCNC1=O)N[C@H](CO)Cc1ccccc1 | 3.9 | / | -13.0 | 97.0 | / | / | / | / | /
O=C(O)CN1C(=O)C2(OCCO2)c2cc(Br)ccc21 | -1.4 | / | 0.4 | 95.0 | / | / | / | / | /
CCc1ccccc1NC(=O)CCS(=O)(=O)c1ccc(Br)cc1 | -7.2 | -3.0 | 7.7 | 98.0 | 100.0 | 98.0 | / | / | /
Cc1nc2c3ccccc3nc(SCC(=O)c3ccc(Cl)cc3)n2n1 | 0.4 | -1.0 | 4.5 | 97.0 | 100.0 | 129.0* | 103.0 | 1.0 | 107.0
CC(=O)N1CC(=O)N(Cc2ccccc2)/C(=C/c2ccccc2)C1=O | -2.3 | 4.0 | 6.2 | 94.0 | 118.0 | 132.0* | 97.0 | -4.0 | 100.0
CN1CCN(c2c([N+](=O)[O-])cnc3ccccc23)CC1 | -1.6 | / | -9.0 | 100.0 | / | / | / | / | /
COC(=O)CN1C(=O)N/C(=C/c2cc(OC)c(OC)cc2C)C1=O | -0.6 | -3.0 | -9.9 | 99.0 | 97.0 | 95.0 | / | / | /
CCCCCCCCCCCCCCCCn1cc[n+](CC(C)=O)c1 | 15.8 | 89.0* | 38.6 | 100.0 | 220.0* | 109.0 | 203.0 | 68.0 | 108.0
Cc1nc2c3ccccc3nc(SCC(=O)N3CC(C)CC(C)C3)n2n1 (stereo not given) | -1.8 | / | -16.1 | 103.0 | / | / | / | / | /
COC(=O)C1=C(C)N(C)C(C)=C(C(=O)OC)C1c1ccc(Cl)cc1 | -2.3 | -7.0 | 14.7 | 96.0 | 98.0 | 94.0 | / | / | /
CCOC(=O)c1cc(C#N)c(SC)nc1C | -1.7 | -18.0 | -8.5 | 98.0 | 84.0 | 86.0 | / | / | /
Cc1cc(C(=O)Nc2ccccc2)oc(=O)c1 | -0.6 | -25.0 | 10.7 | 102.0 | 66.0 | 49.0*[inhibitor] | 99.0 | -7.0 | 91.0
SMILES | CRFBP-R2 agonist | MEKK2 mut-MEK5 | CRFR2-BP antag | ABCB6 inh MLPCN | MEKK2 WT-MEK5 | MEKK3 PB1 HTS | MEKK2wt confirm | MEKK2mut-MEK5 | MEKK3 confirm
COc1ccc(-c2csc(N(CCCN(C)C)C(=O)c3ccccc3Cl)n2)cc1 | -0.4 | 28.0* | -9.4 | 106.0 | 138.0* | 107.0 | 167.0 | 70.0* | 102.0
CCOC(=O)CNc1nc(Cl)nc(NC(C)(C)C)n1 | 3.4 | 2.0 | -37.9 | 98.0 | 119.0 | 130.0* | 102.0 | 0.0 | 96.0
CC(=O)c1ccc(OCc2nnn(CC(=O)NS(=O)(=O)c3ccc(C)cc3)c2-c2ccccc2)cc1 | / | / | / | 101.0 | / | / | / | / | /
C[C@@H]1CN([C@H](C)CO)C(=O)Cc2cc(NC(=O)CCC(F)(F)F)ccc2O[C@@H]1CN(C)S(=O)(=O)c1ccccc1 | -2.3 | / | 35.4 | 96.0 | / | / | / | / | /
COc1cccc2c1C(=N)c1c(O)c3c(c(O)c1C2=O)CC(O)(C(C)=O)CC3OC1CC(N)C(O)C(C)O1 (stereo not given) | -1.7 | / | 27.2 | 108.0 | / | / | / | / | /
NCCSc1c(-c2ccc(Cl)cc2)[nH]c2ccccc12 | -0.7 | 51.0* | -31.9 | 103.0 | 171.0* | 106.0 | 171.0 | 29.0 | 106.0
COc1ccc(C2=NOC(C)(c3nnc(-c4ccc(F)cc4)o3)C2)cc1 (stereo not given) | -1.4 | -2.0 | 9.8 | 101.0 | 96.0 | 81.0*[inhibitor] | 97.0 | -10.0 | 95.0
CCn1c(SCC(=O)N2CCCC2)nnc1-c1ccco1 | 0.8 | 9.0 | -11.9 | 98.0 | 108.0 | 106.0 | / | / | /
CCN(CC)C(C(=O)Nc1ccc(C(C)C)cc1)c1ccc2c(c1)OCO2 (stereo not given) | -0.1 | 15.0 | -39.2 | 98.0 | 134.0* | 118.0 | 117.0 | 6.0 | 101.0
O=[N+]([O-])c1ccc(C[n+]2cccc3c4ccccc4ccc32)cc1 | 8.3 | 20.0 | 0.7 | 114.0 | 8.0*[inhibitor] | 99.0 | 109.0 | 9.0 | 99.0
Cc1oc(-c2ccccc2)cc1C(=O)NCc1ccncc1 | -1.4 | 13.0 | -4.3 | 97.0 | 56.0*[inhibitor] | 102.0 | 104.0 | -4.0 | 99.0
CN1CCN(CC(O)COc2ccc(C34CC5CC(CC(C5)C3)C4)cc2)CC1 (stereo not given) | 1.7 | 56.0* | -19.7 | 97.0 | 235.0* | 116.0 | 201.0 | 81.0* | 117.0
CCc1ccc(C2=NN(CCC(=O)NC3CC3)C(=O)CC2)cc1 | / | 0.0 | / | / | 106.0 | 144.0* | 98.0 | -12.0 | 101.0
Cc1cccn2c(NC(=O)c3cccs3)c(-c3ccccc3)nc12 | -3.1 | 1.0 | 2.4 | 95.0 | 107.0 | 138.0* | 101.0 | 3.0 | 104.0
